Experimental data as given in PubChem BioAssay (EPA / NIEHS).
Results filed as inconclusive are left out. Active and inactive are the calls of the source. How the source made its calls: active means hit-call score of the fitted dose curve at least 0.9, where 1 is the maximum; inconclusive means response in the unintended direction; inactive means score below 0.9.

The compounds below were run against Glycogen synthase kinase-3 beta (Homo sapiens) (UniProt P49841) (assay: NVS_ENZ_hGSK3b: NovaScreen (NVS) Enzymatic Assay for human Glycogen Synthase Kinase-3 beta (GSK3b) (AID 2283165)).
Glycogen synthase kinase-3 beta (Homo sapiens), sequence (P49841 whole entry, looked up): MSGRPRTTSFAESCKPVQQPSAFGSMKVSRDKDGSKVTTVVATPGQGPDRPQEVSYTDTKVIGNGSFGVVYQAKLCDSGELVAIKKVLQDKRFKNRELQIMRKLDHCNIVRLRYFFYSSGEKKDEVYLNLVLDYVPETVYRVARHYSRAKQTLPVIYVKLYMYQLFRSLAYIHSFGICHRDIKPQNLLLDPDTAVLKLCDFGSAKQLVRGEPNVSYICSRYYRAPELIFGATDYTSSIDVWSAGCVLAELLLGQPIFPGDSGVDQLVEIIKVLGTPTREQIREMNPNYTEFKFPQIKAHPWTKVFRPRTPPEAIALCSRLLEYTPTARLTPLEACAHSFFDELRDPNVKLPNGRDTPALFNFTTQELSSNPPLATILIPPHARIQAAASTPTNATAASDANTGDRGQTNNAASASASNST
Outline: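 Recombinant enzyme with specific fluorescent substrate, 1 h, product separated by electrophoretic mobility shift. Primary duplicate screen at 25 uM; actives (e.g. 30% inhibition) followed in singleton concentration-response to 50 uM. Signal loss fitted versus DMSO.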

Row | Compound | outcome
1 | C1CC2OC2CC1C1CO1 (stereo not drawn) | inactive
2 | CC(C)C(=O)OCC(C)(C)C(OC(=O)C(C)C)C(C)C (stereo not drawn) | inactive
3 | Clc1ccc(Cl)cc1 | inactive
4 | C=CC(N)=O | inactive
5 | Cc1ccccc1O | inactive
6 | COc1ccc(O)c(C(C)(C)C)c1 | inactive
7 | O=C(NC(=O)c1cc(F)c(F)cc1Cl)Nc1cc(F)ccc1N1CCC(C(=O)O)CC1 | inactive
8 | Cc1ccc(O)c(C)c1 | inactive
9 | O=C(O)C(F)(F)C(F)(F)C(F)(F)C(F)(F)C(F)(F)C(F)(F)C(F)(F)C(F)(F)F | inactive
10 | Cc1ccccc1[N+](=O)[O-] | inactive
11 | CCCN(CCC)N=O | inactive
12 | Cc1cc(O)ccc1Cl | inactive
13 | CC1=C2C[C@H]3[C@@H](CC=C4C[C@@H](O)CC[C@@]43C)[C@@H]2CC[C@]12O[C@@H]1C[C@H](C)CN[C@H]1[C@H]2C | inactive
